IP6K1 inh: inhibitors of human IP6K1; AID 1645851; IP6K1 kinase, ADP-Glo luminescence, 2 h; active compounds read low; Q92551; activity change, % (series mostly up to about 58 µM); actives 0.81% (n = 140,000); in the data active = activity change below about -25%
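ADP-Glo luminescence measures ADP made by human IP6K1 during a 2 h RT reaction with ATP/IP6 (mix at 1.3 mM/130 uM); top library doses 57.5 and 19.1 uM final.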
GPT2 inh: GPT2 alanine aminotransferase inhibition; AID 1671188; Potency, µM (titrated, usually from 57.7 µM), most hits filed as inhibitors; actives 0.25% (n = 100,000); Q8TD30; Recombinant GPT2, coupled pyruvate oxidase/HRP Amplex Red fluorescence; also: nearly all actives have a fitted effect of over 60% in size
Target sequence (Q8TD30 whole entry, looked up): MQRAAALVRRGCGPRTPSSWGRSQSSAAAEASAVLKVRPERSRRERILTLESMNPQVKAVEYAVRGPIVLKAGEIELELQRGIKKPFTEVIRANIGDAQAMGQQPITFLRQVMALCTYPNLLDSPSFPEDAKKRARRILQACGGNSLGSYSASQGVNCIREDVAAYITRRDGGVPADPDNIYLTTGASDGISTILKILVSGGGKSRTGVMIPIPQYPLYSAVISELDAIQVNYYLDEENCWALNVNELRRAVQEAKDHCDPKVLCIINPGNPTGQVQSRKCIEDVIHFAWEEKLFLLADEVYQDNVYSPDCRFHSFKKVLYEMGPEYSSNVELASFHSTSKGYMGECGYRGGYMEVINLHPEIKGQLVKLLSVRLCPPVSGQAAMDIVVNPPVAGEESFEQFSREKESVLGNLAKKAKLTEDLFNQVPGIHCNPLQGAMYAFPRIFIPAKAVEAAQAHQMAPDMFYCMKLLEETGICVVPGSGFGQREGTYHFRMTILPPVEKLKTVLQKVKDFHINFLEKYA
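Inhibition is scored from Amplex Red fluorescence generated when pyruvate oxidase and HRP act on pyruvate released by GPT2. Reactions contain 10ng/uL enzyme, 250uM a-KG and 2mM L-alanine and run 30 min at room temperature.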
SNCA expr inhib: SNCA gene expression inhibition; AID 1671194; Potency, µM (titrated, usually from 57.2 µM), hits mostly inhibitors; HEK-293 SNCA-luciferase knock-in, luminescence, 24 h; actives 0.17% (n = 140,000); also: nearly all actives have a fitted effect of over 45% in size
SNCA viab count: cell viability loss counter-screen; HEK-293-SNCA-luc viability, GF-AFC fluorescence, 24 h; Potency, µM (doses to about 57.1 µM), actives largely listed as cytotoxic; actives 0.12% (n = 150,000); AID 1671193; also: nearly all actives have a fitted effect of over 30% in size
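Cytotoxicity counterscreen: after 24 h compound treatment of genome-edited SNCA-luciferase HEK-293 cells, live-cell protease substrate GF-AFC read by fluorescence after 30 min; activity scaled between DMSO (0%) and medium-only (-100%), curves Hill-fitted.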
IP6K1 conf: confirmation of human IP6K1 inhibitors; AID 1645852; recombinant IP6K1 kinase, ADP-Glo luminescence, 2 h; actives 13% (n = 1,200); Potency, µM (highest dose often 49 µM), most hits filed as inhibitors; shares compounds with IP6K1 inh; also: nearly all actives have a fitted effect of over 65% in size
Hits are given with their value; n = inactive; u = inconclusive; x = no result shown; ! = repeats disagree; [ ] = dose if it differs, or a comment. Most compounds without a hit are left out; they make up all but 1% or so of the library. Unless noted, calls follow the shape of the dose curve; as a rule, active = well fitted curve in the direction sought with a large enough effect; inconclusive = small, poorly fitted or top-dose-only effect, or another doubt; inactive = no such curve, though single readings can be large; an effect the other way counts as inactive or inconclusive.

SMILES	IP6K1 inh	GPT2 inh	SNCA expr inhib	SNCA viab count	IP6K1 conf
O=C(NC[C@H](O)CO)c1ccncc1Nc1ccc(I)cc1F	x	n	n	n	n
N[C@H]1CCN2C(=O)c3cc(-c4ccc5c(c4)OCO5)ccc3NC(=O)[C@H]12	-30	n	n	n	n
COc1cc2ncnc(Nc3cc(Br)c(O)c(Br)c3)c2cc1OC	n	u	n	n	u
NC(=O)Cc1c[nH]c2ncc(-c3ccc(F)cc3)cc12	-29	n	n	n	u
CCCCCC(=O)N1C[C@@H](CO)[C@@H]2Oc3c(F)cccc3[C@@H]21	n	x	x	x	x
O=C(Nc1ccccc1-c1cn2c(CN3CCNCC3)csc2n1)c1cnc2ccccc2n1	-29	u	n	u	u
CCOC(=O)C1CCN(c2c(C(=O)c3ccc(OCC)cc3)cnc3ccc(OC)cc23)CC1	-33	x	u	u	n
Cc1ccc(NC(=O)C2CCc3nnc(CN[S+](C)(=O)[O-])n32)cc1 (centres undefined)	n	n	n	n	x
CCCCNC(=O)CN1CCN(c2ncc(NC(=O)c3ccc(Cl)cc3)cc2C(=O)O)CC1	-59	x	n	n	u
CN[C@@H](CO)C(=O)NCc1nc(-c2ccc(C)cc2)c(-c2ccccn2)[nH]1	-45	n	n	n	n
COc1cccc(-c2cc(C(=O)NCc3cccc(C(F)(F)F)c3)c3cnn(C)c3n2)c1	n	x	x	x	x
CC(=O)NCCc1nc2ccccc2n1CCCCOc1ccc(Cl)cc1	n	x	u	n	x
CSc1ncccc1C(=O)NC1CC(c2cc(=O)[nH]c(N)n2)C1 (centres undefined)	n	n	n	n	x
Cc1cccc(CN2C(=O)c3ccccc3Sc3ccc(C(=O)NCc4ccco4)cc32)c1	n	x	n	n	x
O=C(c1cc(Cl)ccc1F)N1CCN(C(=O)c2nnn3c2COC(c2ccccc2)C3)CC1 (centres undefined)	-32	n	n	n	n
Cc1[nH]c(/C=C2\C(=O)Nc3ccc(S(=O)(=O)N(C)c4cccc(Cl)c4)cc32)c(C)c1C(=O)N1CCN(C)CC1	n	n	x	n	x
COc1ccc(NC(=O)c2ccc3c(SCC(=O)O)c4c(nc3c2)CCCC4)c(OC)c1	-26	x	n	n	n
CC(C)[C@H](CO)Nc1nc(Nc2ccc(C(=O)O)c(Cl)c2)c2ncn(C(C)C)c2n1	n	n	u	n	n
CC(=O)c1cccc(NC(=O)Cn2ccn3nc(-c4ccc(F)cc4)c(CO)c3c2=O)c1	-30	n	u	n	n
COc1cc(CN2CCN(S(=O)(=O)c3ccc(F)cc3)CC2)cc(OC)c1OC	-34	x	n	n	n
CCc1ccc(C(=O)Nc2cc(CN3CCN(C)CC3)cc(C(F)(F)F)c2)cc1C#Cc1cnc2ccnn2c1	-39	u	24µM	u	u
CNc1nc2c(s1)C(c1ccc(Cl)cc1)CC(=O)N2 (centres undefined)	-28	u	n	n	16µM
CC(C)c1nc2ccc(C(=O)NCCCN3CCN(c4cccc(Cl)c4)CC3)cc2o1	-34	x	n	n	u
FC(F)(F)c1ccccc1-c1nc(NCc2ccccc2)c2ccccc2n1	x	x	x	x	n
COc1ccc(-c2nc3cc(C)ccn3c2NC(=O)c2ccc(C)c(C)c2)cc1	n	x	n	u	x
SMILES	IP6K1 inh	GPT2 inh	SNCA expr inhib	SNCA viab count	IP6K1 conf
COc1cc2ncnc(Nc3cccc(I)c3)c2cc1OC	-33	n	x	n	12µM
CCOc1ccc(C2C(C(=O)OC)=C(C)NC3=C2C(=O)c2ccccc23)cc1OC (centres undefined)	-27	x	n	u	u
Oc1ccc(NCc2ccc(OCc3ccccc3Cl)cc2)cc1	-28	x	n	u	u
COc1ccc(CN2CCNc3cc(Nc4cccnc4)ncc3C2)cc1O	n	n	n	n	x
NCc1cccc(-c2cccc(C(F)(F)F)c2)c1	n	n	n	n	x
COc1cc(F)c(F)c(Nc2ccc(I)cc2F)c1NS(=O)(=O)C1(C[C@H](O)CO)CC1	n	n	n	n	n
O=C(NCc1ccco1)c1ccc2c(c1)N(Cc1ccccc1)C(=O)c1ccccc1S2	-28	x	u	u	u
C=CC(=O)Nc1cccc(Oc2nc(Nc3ccc(N4CCN(C)CC4)cc3OC)ncc2Cl)c1	n	u	n	u	x
O=C(N1CCN(C/C=C/c2ccccc2)CC1)C12CNCC1CNC2 (centres undefined)	n	n	n	n	x
COc1ccc(S(=O)(=O)N2CCC(C(=O)Nc3cc(C(F)(F)F)ccc3Cl)CC2)cc1	-43	x	u	u	n
Cc1[nH]c(C=C2C(=O)Nc3ccc(S(=O)(=O)Cc4c(Cl)cccc4Cl)cc32)c(C)c1C(=O)N1CCC[C@H]1CN1CCCC1	x	n	u	n	n
CCN(CC)c1ccc(C(=C2C=CC(=[N+](CC)CC)C=C2)c2cc(S(=O)(=O)O)ccc2S(=O)(=O)[O-])cc1	-51	n	n	n	u
O=C(NCCc1ccc(F)cc1)C1CCN(Cc2ccccc2-c2ccccc2F)CC1	n	x	x	x	x
COc1ccc(-n2cc(-c3ccccc3)c3c(NC4CCCCC4)ncnc32)cc1	-25	x	n	n	u
Cc1ccc(-c2n[nH]c3c2C(c2ccccc2Cl)N(c2ccc(C(=O)O)cc2)C3=O)cc1 (centres undefined)	-29	x	u	n	n
CCOc1cccc2c1OC[C@@H]1CN(CC)C(=O)CCN(C(=O)c3cccc(OC)c3)[C@H]21	n	x	x	x	x

Compound activity deposited in PubChem BioAssay by National Center for Advancing Translational Sciences (NCATS).
